The sample as a whole holds a higher share of hits than the screen did.
12-hLO inh: qHTS Assay for Inhibitors of 12-hLO (12-human lipoxygenase); AID 1452, 2008; Potency, µM (titrated, usually from 57.1 µM), for the others: at the top dose activity change, negative = inhibition, usual class: inhibitors; Polyunsaturated fatty acid lipoxygenase ALOX12 (Homo sapiens), P18054; 150,000 tested, 0.12% active; purified 12-hLO, xylenol orange hydroperoxide absorbance; also: potency is read from the fitted curve at half-maximal effect; nearly all actives have a fitted effect of over 55% in size
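Purified human 12hLO (150 nM final) was preincubated with compounds for 15 min at room temperature in 25 mM Hepes pH 7.0, 0.01% Triton X-100, then reacted with 40 uM arachidonic acid for 30 min. Hydroperoxide was detected with ferrous iron/xylenol orange.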
IMPase cell inh: qHTS Assay for Identifying the Cell-Membrane Permeable IMPase Inhibitors; Inositol monophosphatase 1 (Rattus norvegicus), P97697; CHO-M1 cells, IP1 accumulation, HTRF TR-FRET ratio; inhibition (IP1 accumulation), % at 46.1 µM; 120,000 tested, under 10 active; active = well fitted curve in the direction sought with a large enough effect in the signal ratio, not every such curve was filed as active; inconclusive = small, poorly fitted or top-dose-only effect, or a change in a side signal; inactive = no such curve, though single readings can be large or run the other way; the % refers to the signal ratio;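 also: cells stimulated with carbachol in lithium chloride buffer; plate controls were DMSO basal wells for no effect and reference inhibitor wells for full effect; higher means more IMPase inhibition seen as more IP1 and lower FRET ratio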
Target sequence (P97697 whole entry, looked up): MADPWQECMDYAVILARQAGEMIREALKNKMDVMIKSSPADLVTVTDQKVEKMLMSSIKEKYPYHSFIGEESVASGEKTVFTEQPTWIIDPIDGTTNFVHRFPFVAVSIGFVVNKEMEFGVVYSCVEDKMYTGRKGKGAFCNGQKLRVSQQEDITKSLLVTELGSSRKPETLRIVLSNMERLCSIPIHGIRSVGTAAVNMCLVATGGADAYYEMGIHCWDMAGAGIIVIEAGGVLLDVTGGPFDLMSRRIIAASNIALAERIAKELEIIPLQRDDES
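Elevated IP1 in lysates lowers TR-FRET signal (665/620 ratio and 620 channel reported). Cells were CHO-M1, given carbachol (50 uM as added) plus 50mM LiCl, pH 7.4, 30 min, 37C; compounds titrated up to 46 uM; AC50 by Hill equation.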
15-hLO-2 inh: qHTS Assay for Inhibitors of 15-hLO-2 (15-human lipoxygenase 2); Polyunsaturated fatty acid lipoxygenase ALOX15B (Homo sapiens), O15296; purified 15hLO-2, xylenol orange hydroperoxide absorbance; Potency, µM (titrated, usually from 57.1 µM), for inactives: top-dose activity change, negative = inhibition, actives largely listed as inhibitors; 110,000 tested, 0.56% active; also: potency is read from the fitted curve at half-maximal effect; nearly all actives have a fitted effect of over 60% in size
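Enzyme 50 nM, AA 45 uM, 25 mM Hepes pH 7.5 + 0.01% Triton X-100; cpd preinc 15 min RT, rxn 90 min RT; stop/detect with 200 uM XO + 300 uM Fe(II) in 50 mM H2SO4, 30 min; A573/A405.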
Active calls of the source: *; [ ] = another dose, or the depositor's remark. Unless noted, calls follow the shape of the dose curve; as a rule, active = well fitted curve in the direction sought with a large enough effect; inconclusive = small, poorly fitted or top-dose-only effect, or another doubt; inactive = no such curve, though single readings can be large; an effect the other way counts as inactive or inconclusive. Unless noted, % is scaled to controls: 0 for no effect and ±100 for the full control effect.

COCc1cc(C)c(C#N)c(=S)[nH]1 was read as 12-hLO inh 0%, IMPase cell inh -4 and 15-hLO-2 inh inconclusive.
`CCC(C)C(=O)OC1C(O)C2C(CN3CC(C)CCC3[C@]2(C)O)C2C[C@]34O[C@@]5(O)C(OC(=O)C(C)(O)C(C)O)CCC3(C)C5C(OC(C)=O)C(OC(C)=O)C4[C@@]21O` (stereo not given in full) gave 12-hLO inh -1% and 15-hLO-2 inh 8%.
For COc1ccc(/C=C2/C(=O)NC(=O)N(c3ccc(C)c(C)c3)C2=O)cc1CN1C(=O)c2ccccc2C1=O the results were 12-hLO inh -22% and IMPase cell inh -5.
For O=c1cc(-c2ccc(O)c(O)c2)oc2cc(O)cc(O)c12 the results were 12-hLO inh inconclusive, IMPase cell inh 9 and 15-hLO-2 inh 16µM*.
For O=C(NC1(C(F)(F)F)Oc2ccc(Cl)cc2O1)N1CCC2(CC1)OCCO2 (stereo not given) the results were 12-hLO inh inconclusive, IMPase cell inh 3 and 15-hLO-2 inh 7.9µM*.
For O=C(NC1(C(F)(F)F)Oc2ccccc2O1)N1CCC2(CC1)OCCO2 the results were 12-hLO inh -9% and IMPase cell inh -4.
`CSC([N-]/N=C/c1cccc(C)n1)=[S]=[Cu].CS[C@H]([S-])[N-]/N=C/c1cccc(C)n1` gave 12-hLO inh inconclusive and 15-hLO-2 inh 3.2µM*.
Screening O=C(Cc1ccccc1)OCCNC(=O)c1cccnc1 returned 12-hLO inh -5%, IMPase cell inh 1 and 15-hLO-2 inh -1%.
Screening COc1ccc(O)c(C(C)(C)C)c1 returned 12-hLO inh -2%[0.00818 µM] and 15-hLO-2 inh -24%[0.0915 µM].
`C(#CCN1CCOCC1)COCC#Cc1ccccc1` gave 12-hLO inh 3%, IMPase cell inh 4 and 15-hLO-2 inh 1%.
`O=C(O)c1cc[c]([Hg][S]c2ncnc3nc[nH]c23)cc1` gave 12-hLO inh inconclusive and 15-hLO-2 inh 2.5µM*.
For O=Cc1c(C(=O)O)n(Cc2ccc(Cl)cc2)c2ccccc12 the results were 12-hLO inh -3% and IMPase cell inh -7.
N#CC(C#N)=NNc1ccc(OC(F)(F)F)cc1 was read as 12-hLO inh -5% and 15-hLO-2 inh 16µM*.
`CCC(=NCCO)c1c(O)n(-c2ccccc2)c(=O)[nH]c1=O` gave 12-hLO inh 4%, IMPase cell inh 4 and 15-hLO-2 inh 2%.
Screening COc1cc(C=C(C#N)C#N)cc(O)c1O returned 12-hLO inh -9%, IMPase cell inh 23 and 15-hLO-2 inh inconclusive.
`CNC(=O)CSP(=S)(OC)OC` gave 12-hLO inh 3% and 15-hLO-2 inh 5%.
`C=CCN1CCc2cccc3c2[C@@H]1Cc1ccc(O)c(O)c1-3` gave 12-hLO inh -17%, IMPase cell inh -1 and 15-hLO-2 inh 6.3µM*.
For CCC(C)OC(=O)c1c(N)n(Cc2cccs2)c2nc3ccccc3nc12 (stereo not given) the results were 12-hLO inh inconclusive, IMPase cell inh 7 and 15-hLO-2 inh 5%.
C=CCc1c(C)[nH]c(=S)c(C#N)c1C was read as 12-hLO inh -24%, IMPase cell inh -7 and 15-hLO-2 inh 13µM*.
For C[C@@]1(CO)[C@H](O)CC[C@@]2(C)[C@H]1CC[C@H]1C[C@@H]3C[C@@]12CC[C@]3(O)CO the results were 12-hLO inh -4%.
NC1(C(=O)O)CCCC1 was read as 12-hLO inh -3% and 15-hLO-2 inh -3%.
CCCN1CCc2cc(O)cc3c2[C@H]1Cc1ccc(O)c(O)c1-3 was read as 12-hLO inh -22%, IMPase cell inh 12 and 15-hLO-2 inh -21%.
Screening O=C1NC(=O)N(C2CCCCC2)C(=O)C1C1c2ccccc2C(=O)N1Cc1ccccc1 (stereo not given) returned 12-hLO inh -6%, IMPase cell inh -7 and 15-hLO-2 inh -11%.
For O=c1c2ccccc2nc(CSc2ncnc3nc[nH]c23)n1-c1ccccc1 the results were 12-hLO inh -7%, IMPase cell inh inconclusive and 15-hLO-2 inh 6%.
For N#CC(C#N)=Cc1ccc(O)c(O)c1 the results were 12-hLO inh inconclusive, IMPase cell inh inconclusive and 15-hLO-2 inh 13µM*.
Cc1cc2c(C(C)C)c(O)c(O)c(C=O)c2c(O)c1-c1c(C)cc2c(C(C)C)c(O)c(O)c(C=O)c2c1O was read as 12-hLO inh inconclusive, IMPase cell inh -2 and 15-hLO-2 inh 3.5µM*.
`N#CC(C#N)=NNc1cccc(Cl)c1` gave 12-hLO inh -11% and 15-hLO-2 inh inconclusive.
